How the values were obtained:
Experiment in all cases: PBM binding z-score (relative to random genomic background probes); higher = stronger binding; sequences stand for … in GC…GCGATTGACAGCGTAGAATGAAGG
[1] = system: FXR:RXRa (NR concentration 270 nM, RXRa partner concentration 90 nM)
Summary of the method: (§1)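 Antibodies against each partner of ligand-free nuclear receptor dimers (one per run) detected binding on custom Agilent 4×180K protein-binding microarrays after 1 h incubation. The double-stranded probes had 34-nt variable regions carrying direct-repeat seeds, single-nucleotide variants, half-site ablations and random human genomic background sequences. Binding z-scores, from regression-normalized fluorescence, use the random background probes as reference.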

[2] = system: LXRa:RXRa (NR concentration 270 nM, RXRa partner concentration 90 nM)
Summary of the method: as §1

[3] = system: LXRa homodimer (NR concentration 270 nM)
Summary of the method: as §1

[4] = system: LXRb:RXRa (NR concentration 270 nM, RXRa partner concentration 90 nM)
Summary of the method: as §1

[5] = system: LXRb homodimer (NR concentration 270 nM)
Summary of the method: as §1

[6] = system: PPARa:RXRa (NR concentration 270 nM, RXRa partner concentration 90 nM)
Summary of the method: as §1

[7] = system: PPARg:RXRa (NR concentration 180 nM, RXRa partner concentration 90 nM)
Summary of the method: as §1

[8] = system: PPARg:RXRa 270nM:90nM, anti-RXR (NR concentration 270 nM, RXRa partner concentration 90 nM)
Summary of the method: as §1

[9] = system: PPARg:RXRa 30nM:10nM, anti-RXR (NR concentration 30 nM, RXRa partner concentration 10 nM)
Summary of the method: as §1

[10] = system: PPARg:RXRa 90nM:30nM, anti-RXR (NR concentration 90 nM, RXRa partner concentration 30 nM)
Summary of the method: as §1

[11] = system: PPARg:RXRa DBDmut IVT, anti-RXR (DBD mutation: RXRa K156A/R161A, NR concentration 270 nM, RXRa partner concentration 90 nM)
Summary of the method: as §1

[12] = system: PPARg:RXRa IVT, anti-PPARg (NR concentration 270 nM, RXRa partner concentration 90 nM)
Summary of the method: as §1

[13] = system: PPARg DBDmut:RXRa IVT, anti-PPARg (DBD mutation: PPARg1 K132A/R137A, NR concentration 270 nM, RXRa partner concentration 90 nM)
Summary of the method: as §1

[14] = system: PPARg DBDmut IVT, anti-PPARg (DBD mutation: PPARg1 K132A/R137A, NR concentration 270 nM)
Summary of the method: as §1

[15] = system: PPARg homodimer (NR concentration 180 nM)
Summary of the method: as §1

[16] = system: PXR:RXRa (NR concentration 270 nM, RXRa partner concentration 90 nM)
Summary of the method: as §1

[17] = system: PXR homodimer (NR concentration 270 nM)
Summary of the method: as §1

[18] = system: RARa:RXR (NR concentration 270 nM, RXRa partner concentration 90 nM)
Summary of the method: as §1

[19] = system: RARa homodimer (NR concentration 270 nM)
Summary of the method: as §1

[20] = system: RARb:RXRa (NR concentration 270 nM, RXRa partner concentration 90 nM)
Summary of the method: as §1

| Sequence | PBM binding z-score [1] | PBM binding z-score [2] | PBM binding z-score [3] | PBM binding z-score [4] | PBM binding z-score [5] | PBM binding z-score [6] | PBM binding z-score [7] | PBM binding z-score [8] | PBM binding z-score [9] | PBM binding z-score [10] | PBM binding z-score [11] | PBM binding z-score [12] | PBM binding z-score [13] | PBM binding z-score [14] | PBM binding z-score [15] | PBM binding z-score [16] | PBM binding z-score [17] | PBM binding z-score [18] | PBM binding z-score [19] | PBM binding z-score [20] |
| --- | --- | --- | --- | --- | --- | --- | --- | --- | --- | --- | --- | --- | --- | --- | --- | --- | --- | --- | --- | --- |
| TAGCGTAGGTCATTCAGGGGCCAGTATAGAAAGC | 4.91 | 4.31 | 0.816 | 3.43 | 1.24 | 4.19 | 1.8 | 2.55 | 0.626 | 1.6 | 0.864 | 1.61 | 0.591 | 0.134 | 2.48 | 3.08 | 0.138 | 4.5 | 0.404 | 3.99 |
| TCTTGTAGATCAGCAGGTTAAGATAGCTGGCCAA | -0.0531 | 0.217 | -0.176 | 0.312 | -0.375 | 0.692 | -0.179 | 1.28 | 2.71 | 1.95 | 1.75 | 0.446 | 0.0165 | 0.121 | 0.155 | 0.31 | -0.37 | 0.429 | -0.336 | 0.168 |
| GCGACTGGGGCATCAGCAGGTTGCCATAACTTAA | -0.664 | -0.697 | -0.615 | -0.443 | -1.37 | 0.348 | 0.434 | 0.229 | -0.762 | -0.301 | 3.45 | 2.85 | 0.246 | -0.846 | -0.258 | -0.58 | -0.422 | -0.453 | -0.648 | 0.207 |
| AGTCAAAGTTCACTAGGAAACGTAAGATTCAGCT | 5.38 | 5.47 | 2.41 | 2.89 | 0.822 | 4.1 | 5.8 | 6.01 | 2.93 | 5.11 | 0.0474 | 2.6 | 1.13 | 0.557 | 2.18 | 3.61 | 2.13 | 2.66 | 0.899 | 4.84 |
| GCTAGTTGGTCAGTAAAAGGCCACACACCGGTCG | -0.0469 | -0.0882 | -0.17 | -0.23 | -0.629 | 0.0643 | 0.521 | 0.122 | -0.368 | 0.378 | -0.0753 | 0.216 | -0.775 | -1.15 | 0.58 | -0.0291 | -0.108 | 0.345 | -0.305 | 1.42 |
| CGTTACGGGTCACTCCAGGTTATAGCATCGGAGT | 4.94 | 7.62 | 1.6 | 5.34 | -0.0358 | 4.67 | 3.44 | 4.08 | 1.42 | 2.69 | 2.91 | 3.75 | 0.311 | -0.48 | 1.14 | 5.09 | 0.162 | 3.59 | 0.11 | 3.66 |
| GATACAGGGTCAGCTAGAGGCCGGAGTATGGAAA | 4.48 | 2.56 | -0.44 | 2.17 | -0.594 | 4.57 | 3.61 | 3.41 | 0.716 | 2.13 | 1.03 | 2.37 | -0.293 | 0.124 | 1.78 | 2.59 | -0.0586 | 3.41 | 0.211 | 4.12 |
| ATATGTAGGTTATCGGGTCAGTCAGTTTGCGCAT | 2.15 | 2.12 | 0.91 | 1.91 | 1.49 | 4.28 | 6.83 | 5.81 | 3.11 | 5 | 7.7 | 7.77 | 4.15 | 2.31 | 2.57 | 2.53 | 2.52 | 2.6 | 1.19 | 2.55 |
| TCTTGTAGATCGAAGGTTAAGAAAGCCGAAGCCT | 0.669 | 0.667 | -0.334 | 0.511 | -0.593 | 2.25 | 3.11 | 5.23 | 4.1 | 5.26 | 1.1 | 1.32 | -0.629 | -0.226 | 0.155 | 0.143 | -0.658 | 0.948 | -0.208 | 0.667 |
| CAAACTAGGTCAAGGTCAAAGCCGGTTTGTGCCA | 6.25 | 5.33 | 3.23 | 4.36 | 1.05 | 6.15 | 9.26 | 8.02 | 6.18 | 7.95 | 8.75 | 8.89 | 2.59 | 0.00542 | 2.93 | 4.89 | 1.4 | 4.84 | 0.855 | 5.2 |
| TGAATGAGGTTATTAGATCAGGGAACGTTGCAAA | 1.98 | 1.62 | 0.0291 | 1.3 | 0.0407 | 3.09 | 2.46 | 2.61 | 0.886 | 1.65 | 2.05 | 2.98 | 1.48 | 0.859 | 0.948 | 0.902 | 0.241 | 1.43 | 0.496 | 1.24 |
| ATCTCTAGTTAAGACTCAGTTCAGTGAAGAACGC | 0.381 | 0.546 | 0.699 | 0.459 | 0.922 | -0.0115 | -0.0269 | 0.419 | 0.293 | 0.347 | 0.356 | 0.194 | 1.65 | 1.35 | 1.07 | 1.23 | 2.02 | 0.831 | 1.93 | 0.235 |
| TCTTGTAGATCAACAGGAGGTCAAGAAAGATCGA | 2.21 | 3.53 | 3.02 | 3.32 | 0.366 | 3.71 | 1.04 | 2.25 | 2.55 | 2.35 | 1.49 | 2.17 | 0.588 | 0.144 | 1.8 | 3.74 | 0.715 | 4.01 | 0.649 | 2.84 |
| TAGCCTAGGTCATGCGGGCGAGTATAGTGTCGGC | 3.79 | 2.5 | 0.369 | 1.21 | -0.906 | 3.32 | 2.45 | 2.08 | -0.413 | 1.37 | 1.54 | 2.78 | -0.28 | -1 | 0.366 | 0.704 | -0.37 | 1.97 | -0.358 | 3.54 |

From the supplement of paper PMC6555819
